Test [1] can be described thus: qHTS for Inhibitors of the Functional Ribonucleoprotein Complex (vRNP) of Lassa (LASV) Arenavirus: Viability assay - alamar blue signal for LASV Primary Screen (AID 1347083; calls by dose curve; tested in HEK293 reporter line; note: nearly all actives have a fitted effect of over 80% in size; note: potency is the fitted concentration of half-maximal effect). On the technique in general: In qHTS, concentration-response curves come from the screen itself.
Test [2] in a line: qHTS for Inhibitors of the Functional Ribonucleoprotein Complex (vRNP) of Lymphocytic Choriomeningitis Arenaviruses (LCMV): Viability assay - alamar blue signal for LCMV Primary Screen (AID 1347085; calls by dose curve; tested in HEK293 reporter line; note: nearly all actives have a fitted effect of over 80% in size; note: potency is the fitted concentration of half-maximal effect).
Test [3] concerns the target Nucleoprotein (Lymphocytic choriomeningitis virus (strain Armstrong)) (UniProt P09992). Nature of the test: qHTS for Inhibitors of the Functional Ribonucleoprotein Complex (vRNP) of Lymphocytic Choriomeningitis Arenaviruses (LCMV): LCMV Primary Screen - GLuc reporter signal (AID 1347086). For activity change, negative = inhibition: % is set by controls: 0 for no effect and ±100 for the full control effect. Note: nearly all actives have a fitted effect of over 70% in size. Note: potency is the fitted concentration of half-maximal effect.
A short description of test [4]: Cytotoxicity counterscreen for inhibitors of SARS-CoV-2 cell entry (AID 1645845). Note: nearly all actives have a fitted effect of over 50% in size. Note: potency is the fitted concentration of half-maximal effect. The essentials:
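Counterscreen run in the same HEK293-ACE2 line as the pseudotyped-particle entry assay, without particles. Viability after 48 h at 37 C was read as ATP luminescence, scaled between cell-containing and cell-free wells.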

Test [5] is described as follows: Primary qHTS to identify inhibitors of SARS-CoV-2 cell entry (AID 1645846). Note: nearly all actives have a fitted effect of over 45% in size. The conditions noted are these: activity change, negative = inhibition: at 57.1 µM (top of the series) unless noted. The essentials:
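Luminescence readout (Bright-Glo luciferase) 48 h after pseudoparticle addition. HEK293-ACE2 cells, 1500/well; compound pre-incubation 1 h; Normalized to spike PP and bald PP.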

Test [6] is described as follows: Confirmatory qHTS to identify inhibitors of SARS-CoV-2 cell entry (AID 1645844). Note: nearly all actives have a fitted effect of over 45% in size. Note: potency is the fitted concentration of half-maximal effect. A digest of the protocol: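 HEK293-ACE2, overnight seeding; cpd 1 h, 37C/5% CO2; + SARS-CoV-2-S MLV PP (Wuhan-Hu-1, ΔC19); 48 h; Bright-Glo luminescence. Data normalised to S PP and bald PP wells.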
Test [7] can be described thus: Primary qHTS for inhibitors of SARS-S pseudo-typed particle cell entry (AID 1479145). Note: nearly all actives have a fitted effect of over 45% in size.
Test [8] is described as follows: Primary qHTS for Huh7 cytotoxicity: counterscreen for inhibitors of MERS-S pseudotyped particle cell entry (AID 1479147). The conditions noted are these: outcome: dose series up to 57.1 µM unless noted.
Test [9] can be described thus: Primary qHTS for inhibitors of MERS-S pseudo-typed particle cell entry (AID 1479149). Note: nearly all actives have a fitted effect of over 60% in size.
Test [10] in a line: Primary qHTS for Vero E6 cytotoxicity: counterscreen for inhibitors of SARS-S pseudo-typed particle cell entry (AID 1479150). The note with it: outcome: dose series up to 57.1 µM unless noted.
Test [11] can be described thus: Confirmatory qHTS for VERO E6 Cytotoxicity Assay: Counterscreen for SARS-CoV-2 CPE Assay (AID 1508605). Note: % is set by controls: 0 for no effect and ±100 for the full control effect; nearly all actives have a fitted effect of over 60% in size.
Test [12] is described as follows: Confirmatory qHTS for activators (rescue) of SARS-CoV-2 Cytopathic Effect (CPE) (AID 1508606). Note: nearly all actives have a fitted effect of over 70% in size. Note: potency is the fitted concentration of half-maximal effect.
Test [13] can be described thus: qHTS profiling of the MIPE4 collection as inhibitors of Plasmodium falciparum (3D7) proliferation (AID 743344; call rule not given here;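 note: scaled between DMSO vehicle wells and 0.29 µM artemisinin as full inhibition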). The conditions noted are these: P. falciparum 3D7 in erythrocytes, SYBR Green DNA fluorescence, 72 h; at 28.5 µM (top of the series) unless noted. The essentials: (§1)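 Parasite DNA was quantified by SYBR Green I fluorescence (ex 485, em 535 nm) after overnight lysis in saponin/Triton buffer at room temperature. Cultures at 0.3% parasitemia and 2.5% hematocrit were first exposed to compound for 72 h at 37 C; signals were normalised to artemisinin (0.29 uM) and vehicle wells.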

A short description of test [14]: qHTS profiling of the MIPE4 collection as inhibitors of Plasmodium falciparum (DD2) proliferation (AID 743345; call rule not given here). The conditions noted are these: P. falciparum Dd2 in erythrocytes, SYBR Green DNA, 72 h; at 28.5 µM (top of the series) unless noted. The essentials:
as §1

Test [15] can be described thus: qHTS profiling of the MIPE4 collection as inhibitors of Plasmodium falciparum (HB3) proliferation (AID 743347; call rule not given here;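 note: plate controls were DMSO vehicle wells for no effect and artemisinin wells for full effect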). The conditions noted are these: P. falciparum HB3 in erythrocytes, SYBR Green DNA, 72 h; at 28.5 µM (top of the series) unless noted. A digest of the protocol: as §1
Test [16] in a line: Validation screen for inhibitors of Lassa infection (AID 463096). Note: potency is the fitted concentration of half-maximal effect.
Test [17] in a line: Inducers of the Endoplasmic Reticulum Stress Response (ERSR) in human glioma: Validation (AID 504836; active = well fitted curve in the direction sought with a large enough effect; note: 0% is about no effect). A digest of the protocol:
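Stably transfected U87-MG glioma cells carrying a GRP78-based luciferase sensor; 16 h compound incubation. Luminescence end-point read 10 min after Bright-Glo addition at room temperature.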

SMILES strings stand for the structures. Records with an inconclusive call do not appear. Active and inactive are the calls of the source. Unless noted, calls come from the whole dose curve.

Sequence of Nucleoprotein (Lymphocytic choriomeningitis virus (strain Armstrong)) (P09992 whole entry, looked up): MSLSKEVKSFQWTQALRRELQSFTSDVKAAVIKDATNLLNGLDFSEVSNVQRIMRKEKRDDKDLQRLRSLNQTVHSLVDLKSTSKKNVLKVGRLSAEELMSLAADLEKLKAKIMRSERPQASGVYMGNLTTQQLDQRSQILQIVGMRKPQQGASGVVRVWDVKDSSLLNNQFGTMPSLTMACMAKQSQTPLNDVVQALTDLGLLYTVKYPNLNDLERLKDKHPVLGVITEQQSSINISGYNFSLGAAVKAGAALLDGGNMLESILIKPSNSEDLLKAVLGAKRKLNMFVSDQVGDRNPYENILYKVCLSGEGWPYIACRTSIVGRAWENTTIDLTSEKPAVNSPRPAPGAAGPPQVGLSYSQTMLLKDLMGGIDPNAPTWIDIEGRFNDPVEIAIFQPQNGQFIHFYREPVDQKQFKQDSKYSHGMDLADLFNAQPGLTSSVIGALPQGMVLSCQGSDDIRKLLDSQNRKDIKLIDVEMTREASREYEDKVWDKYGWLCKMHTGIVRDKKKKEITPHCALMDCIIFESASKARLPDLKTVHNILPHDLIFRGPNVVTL

As to `Cn1cc(-c2cnn3c(N)c(Br)c([C@H]4CCCNC4)nc23)cn1`, the Potency in test [1] was 1.22 µM (active); in [2], 1.53 µM (active); in test [3] it was 2.73 µM (active).
Take `CNC(=O)CN1CCC(Oc2cc3c(Nc4cccc(Cl)c4F)ncnc3cc2OC)CC1`: the Potency in test [1] was 0.0769 µM (active); in test [2], 0.0306 µM (active); in test [3], 0.0385 µM (active). The Potency result in test [4] was “inactive”. For the same molecule, the activity change, negative = inhibition in [5] is -16.1%.
As to `CCCCCCOC(=O)N=C(N)c1ccc(NCc2nc3cc(C(=O)N(CCC(=O)OCC)c4ccccn4)ccc3n2C)cc1`, the Potency entry in test [1], in test [2] and in test [3] was “inactive” in each case.
As for `COCCOC(=O)C1=C(C)NC2=C(C(=O)CC(c3ccccc3OC)C2)C1c1cccc(O)c1` (stereo unspecified), the Potency in test [1] was 17.2 µM (active); in test [2] it was 10.9 µM (active); in test [3], 15.3 µM (active). Further, the Potency entry in test [6] and in [4] was “inactive” each time.
Take `CC(O)(C#Cc1ccc2c(c1)N(c1nc(N)ncc1Cl)CC2)c1nccs1` (stereo unspecified): the Potency in [1] is 21.7 µM (active); in test [2], 17.2 µM (active). Further, the Potency result in test [3] was “inactive”.
Regarding `NCC(=O)Nc1ccc(-n2nc(C(F)(F)F)cc2-c2ccc3c(ccc4ccccc43)c2)cc1`, the Potency in test [1] is 19.3 µM (active); in test [2], 10.9 µM (active); in test [3] it was 1.72 µM (active); in test [6] it was 15.2 µM (active).
For the molecule `C#C[C@]1(O)CC[C@@H]2[C@@H]3CCc4cc(O)ccc4[C@H]3CC[C@@]21C`, the Potency in [1] was 6.85 µM (active); in test [2] it was 3.06 µM (active); in test [3] it was 2.17 µM (active).
Regarding `O=C(C=CC#Cc1cccc(NS(=O)(=O)c2ccccc2)c1)NO`, the Potency in [1] is 13.7 µM (active); in [2] it was 6.85 µM (active); in [3], 12.2 µM (active).
Regarding `CCC(C=C[C@@H]1OC(=O)C=C[C@H]1C)=C[C@H](C)CC=CC(C)=C[C@@H](C)C(=O)[C@@H](C)[C@H](O)[C@@H](C)CC(C)=CC(=O)O`, the results for the Potency in test [1], in [2] and in test [3] were 0.114 µM (active), 0.144 µM (active) and 0.203 µM (active), respectively.
As for `O=C(Cc1ccc(-c2ccc(OCCN3CCOCC3)cc2)cn1)NCc1ccccc1`, the Potency in [1] was 0.0485 µM (active); in test [2], 0.0544 µM (active); in [3], 0.137 µM (active); in [6], 0.136 µM (active).
Consider `Cc1c(C(N)=O)cc([N+](=O)[O-])cc1[N+](=O)[O-]`, for which the Potency result in test [1], in test [2], in test [7], in test [9], in test [4] and in [5] was “inactive” each time. The result in [8] and in test [10] was inactive.
As for `C=CC(=O)Nc1ccc2ncnc(Nc3ccc(OCc4cccc(F)c4)c(Cl)c3)c2c1`, the Potency in test [1] was 0.968 µM (active); in test [2], 0.385 µM (active); in test [3], 0.432 µM (active). In test [5], the Potency result is “inactive”.
Take `O=C(O)Cn1nnc(-c2cc(N3CCC(Oc4cc(F)ccc4Br)CC3)no2)n1`: the Potency in test [1] was 1.53 µM (active); in test [2], 1.72 µM (active); in test [3], 2.73 µM (active); in [4], 3.55 µM (active). For the same molecule, the activity change, negative = inhibition in [5] was -56.8%.
As for `COc1cc(OC)c(C=CS(=O)(=O)Cc2ccc(OC)c(NCC(=O)O)c2)c(OC)c1`, the Potency in test [1] was 0.217 µM (active); in [2], 0.273 µM (active); in test [3], 0.611 µM (active).
In the case of `COc1cc(Nc2nc3ccccc3nc2NS(=O)(=O)c2ccc(NC(=O)c3ccc(C)c(OC)c3)cc2)cc(OC)c1`, the results for the Potency in [1], in test [2] and in test [3] were 21.7 µM (active), 13.7 µM (active) and 27.3 µM (active), respectively. Also, the Potency result in [11], in test [12], in test [4] and in test [5] was “inactive” in each case.
`CC[C@]1(O)C[C@H]2CN(CCC3=c4ccccc4=N[C]3[C@@](C(=O)OC)(c3cc4c(cc3OC)N(C)[C@H]3[C@@](O)(C(N)=O)[C@H](O)[C@]5(CC)C=CCN6CC[C@]43[C@@H]65)C2)C1`: the figures for the Potency in test [1], in [2] and in [6] were 0.0385 µM (active), 0.0109 µM (active) and 0.0764 µM (active), respectively. Also, the Potency entry in [7], in [9] and in [4] was “inactive” each time. Moreover, the call in test [8] and in [10] was inactive.
In the case of `CCOC(=O)N1CCN([N+]([O-])=NOc2ccc([N+](=O)[O-])cc2C#N)CC1`, the Potency in test [1] was 10.9 µM (active). In addition, the Potency result in test [2] and in test [3] was “inactive” throughout.
For `COc1cc([C@@H]2c3cc4c(cc3[C@H](O)[C@H]3COC(=O)[C@@H]23)OCO4)cc(OC)c1OC`, in test [13], the parasite growth, % of DMSO control is 52.9%. In addition, the parasite growth remaining, % of DMSO control (lower = more inhibition) in test [14] amounted to 78.3%. In test [15], the growth, % of control stood at 44.9%. In addition, the Potency was 0.193 µM (active) in test [1], 0.344 µM (active) in [2], 1.09 µM (active) in test [3] and 12.1 µM (active) in test [6].
Turning to `CCC1(O)CC2CN(CCc3c([nH]c4ccccc34)[C@@](C(=O)OC)(c3cc4c(cc3OC)N(C)C3[C@]45CCN4CC=C[C@@](CC)([C@@H](OC(C)=O)[C@]3(O)C(=O)OC)[C@H]45)C2)C1` (stereo partly specified), the Potency was 15.8 µM (active) in test [16], 0.447 µM (active) in test [1], 0.224 µM (active) in test [2] and 0.708 µM (active) in test [3]. For the same molecule, in [17], the molecule was called inactive.
As for `Cn1cc(CNCC2CCN(c3ncc(C(=O)NO)cn3)CC2)c2ccccc21`, the Potency in test [1] was 0.685 µM (active); in test [2] it was 0.485 µM (active); in test [3] it was 1.53 µM (active). Moreover, the Potency entry in test [5] was “inactive”.
Consider `CCC[C@H](Nc1nc(-c2ccc(NC(=O)NCC)c(OC)c2)ncc1C)c1cccnc1`, for which the Potency in test [1] was 0.0385 µM (active); in test [2] it was 0.0485 µM (active); in [3], 0.109 µM (active). Moreover, the activity change, negative = inhibition in [5] was -93.9%.
In the case of `N#Cc1c(C2CCNCC2)cc(-c2c(O)cccc2OCC2CC2)nc1N`, the Potency in test [1] was 19.3 µM (active); in test [2], 8.63 µM (active); in test [3], 5.44 µM (active); in [12], 11.2 µM (active); in test [4] it was 7.94 µM (active). For the same molecule, the Potency entry in [11] is “inactive”.
Take `C=CC(=O)Nc1cccc(Oc2nc(Nc3ccc(N4CCN(C)CC4)cc3)ncc2Cl)c1`: the Potency in [1] was 2.73 µM (active); in test [2] it was 1.72 µM (active). Further, in [3], the Potency result was “inactive”.
Regarding `C#C[C@]1(O)CC[C@H]2[C@H]3CCc4cc(OC)ccc4[C@H]3CC[C@@]21C`, the Potency in [1] is 13.7 µM (active); in test [2], 24.3 µM (active); in test [3], 27.3 µM (active).
